Assay outcomes as filed in PubChem.
Integrin act MD = integrin-mediated muscular dystrophy alleviation activation | alpha7betagal myoblasts, beta-gal FDG fluorescence, 48 h | hit rate 0.064% among 350,000 | Potency, µM (top dose mostly 38.3 µM), actives largely listed as activators; also: nearly all actives have a fitted effect of over 60% in size
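alpha7betagal+/- myoblasts (passage 13, 250/well) treated 48 h at 37C with compounds at 1:260 dilution of DMSO stock. Lysed, then beta-galactosidase activity read as FDG fluorescence (ex 480/em 540) after 30 min, with pre-read for autofluorescence.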
RORgamma inh = inhibitors of mouse ROR gamma transcriptional activity. P51450. Drosophila S2 Gal4-RORgamma UAS-luciferase reporter, 20 h. Potency, µM (doses to about 53.6 µM), actives largely listed as inhibitors. hit rate 5.4% among 310,000; also: nearly all actives have a fitted effect of over 60% in size
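Stable Schneider cell line, Gal4 DNA-binding domain fused to ROR gamma, UAS-luciferase. Cmpd 1 hr RT → CuSO4 700 uM final → 20 hr RT → luciferase reagent 10 min → luminescence.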
Gal4-VP16 FLuc = counter-screen for ROR gamma inhibitors: Gal4-VP16 reporter; Drosophila S2 Gal4-VP16 UAS-luciferase, luminescence, 20 h; Potency, µM (titrated, usually from 53.6 µM), most hits filed as inhibitors; hit rate 3.5% among 310,000; AID 2546;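 also: Gal4-VP16 expression switched on by copper sulfate through the metallothionein promoter; nearly all actives have a fitted effect of over 50% in size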
ERG Ets-DNA blk = ERG Ets/DNA interaction inhibition; P11308; fluorescence polarization, His-ERG Ets domain / labelled DNA; Potency, µM (titrated, usually from 76.9 µM), usual class: inhibitors; hit rate 0.028% among 370,000; AID 624246; active = well fitted inhibition curve with a large enough effect in the polarisation, with a control signal flat; inconclusive = small, poorly fitted or top-dose-only effect, or effect the other way, or a change in a side signal; inactive = no such curve, though single readings can be large or run the other way; the % refers to the polarisation;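 also: polarization taken with two DNA probes labelled with fluorescein and Texas red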
Target sequence (P11308 whole entry, looked up, the tested form may be a part): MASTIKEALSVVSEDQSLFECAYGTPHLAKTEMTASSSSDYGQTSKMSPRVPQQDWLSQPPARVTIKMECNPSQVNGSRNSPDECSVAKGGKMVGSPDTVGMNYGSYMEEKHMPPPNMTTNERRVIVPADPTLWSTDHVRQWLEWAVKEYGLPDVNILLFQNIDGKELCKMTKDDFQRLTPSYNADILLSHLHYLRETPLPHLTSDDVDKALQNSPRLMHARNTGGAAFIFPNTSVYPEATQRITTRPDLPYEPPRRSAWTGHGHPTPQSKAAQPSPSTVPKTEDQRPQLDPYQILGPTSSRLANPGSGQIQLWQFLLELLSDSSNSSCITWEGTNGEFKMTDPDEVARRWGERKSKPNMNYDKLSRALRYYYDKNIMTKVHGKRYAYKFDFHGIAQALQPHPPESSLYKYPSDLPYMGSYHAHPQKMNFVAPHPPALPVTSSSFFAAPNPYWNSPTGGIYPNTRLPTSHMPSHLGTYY
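His-tagged ERG Ets domain (1 uM in the protein solution; 300mM KCl, 50mM Tris-HCl, 1mM EDTA, 1mM DTT, pH 7.5) received compound, then a probe mix of 5 nM fluorescein-DNA and 100nM Texas-615-DNA. Fluorescence polarization was read for both dyes.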
Giardia kill = Giardia lamblia killing; Giardia lamblia trophozoite viability; activity change, % at 7.66 µM, hits read low; hit rate 0.15% among 340,000; AID 540267; in the data active = activity change below about -80%; inconclusive = between about -30% and that limit;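 also: parasites exposed to compound for two days anaerobically before the ATP read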
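Compounds were tested on trophozoites seeded at 100 cells/well and held 48 hrs at 37 deg C anaerobically. An ATP-based luminescent kit measured the remaining live cells.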
Each line names hits and unclear results; the compound was inactive in the other large screens. This excerpt belongs to a sample that is enriched for hits. Unless noted, calls follow the shape of the dose curve; as a rule, active = well fitted curve in the direction sought with a large enough effect; inconclusive = small, poorly fitted or top-dose-only effect, or another doubt; inactive = no such curve, though single readings can be large; an effect the other way counts as inactive or inconclusive.

CCOC(=O)C1=C(CC)Nc2ccccc2N=C1NC(=O)c1ccc(OC)c(S(=O)(=O)N2CCCCC2C)c1 (centres undefined)	Integrin act MD 14µM
Cc1cccc(-c2noc(-c3ccc(Cl)cc3[N+](=O)[O-])n2)c1	RORgamma inh 2.51µM, Gal4-VP16 FLuc 10µM
S=C(NCCCc1cnc[nH]1)NCCCN(CCc1ccccc1)c1ccc(Br)cn1	none (no result: Integrin act MD, RORgamma inh, Gal4-VP16 FLuc, ERG Ets-DNA blk)
Cc1ccc(S(=O)(=O)/N=C(/NC(=S)Nc2cccc(C)c2)c2ccccc2)cc1	RORgamma inh inconclusive, Gal4-VP16 FLuc 12.6µM
O=C(CN1C(=O)COc2ccccc21)N1CCc2ccccc2C1	none
COc1cc(/C=N/n2cc(-c3ccccc3)[nH]c2=S)cc(OC)c1O	RORgamma inh inconclusive
Cc1ccc(S(=O)(=O)N2CCN(c3nc(-c4cccs4)nc4ccccc34)CC2)c(C)c1	none (no result: Integrin act MD, RORgamma inh, Gal4-VP16 FLuc, ERG Ets-DNA blk)
O=C(NCCN1CCOCC1)C1(C(F)(F)F)C/C(=C/CCO)CCCO1 (centres undefined)	none (no result: Integrin act MD, ERG Ets-DNA blk)
COc1ccc(-c2nnc(NC(=O)Cc3ccccc3)o2)cc1	RORgamma inh 1.6µM, Gal4-VP16 FLuc 2.8µM
O=C(N/N=C/c1ccc(O)cc1O)c1ccncc1	none
O=C1c2ccccc2C(=O)c2cc(S(=O)(=O)Nc3cccc4cccnc34)ccc21	RORgamma inh 0.89µM (no result: Integrin act MD, ERG Ets-DNA blk, Giardia kill)
O=c1c2ccc(Cl)cc2nc(-c2ccc([N+](=O)[O-])cc2)n1O	RORgamma inh 8.9µM, Gal4-VP16 FLuc 18µM
Fc1ccccc1-c1n[nH]c(=S)n1C1CC1	RORgamma inh 10µM, Gal4-VP16 FLuc inconclusive (no result: Integrin act MD, ERG Ets-DNA blk, Giardia kill)
O=C(Nc1ccc(Cl)c(Cl)c1)Nc1ccccc1O	RORgamma inh inconclusive
C=C(C(=O)c1ccccc1)C(c1ccccc1)C(C)C(=O)c1ccccc1 (centres undefined)	RORgamma inh 2.8µM, Gal4-VP16 FLuc 16µM
S=c1[nH]nc(-c2ccco2)n1-c1ccc(Br)cc1	none (no result: RORgamma inh, Gal4-VP16 FLuc)
COc1ccc(-c2cnn3c(N)c(S(=O)(=O)C(C)(C)C)cnc23)cc1	RORgamma inh 11.2µM, Gal4-VP16 FLuc inconclusive
CCCn1c(NC(=O)C2CCN(C(=O)c3ccc(F)cc3)CC2)nc2ccccc21	RORgamma inh 7.1µM, Gal4-VP16 FLuc 8.9µM
CC(C)OCc1cc(CN2CCN(c3ccccc3)CC2)c(O)c2ncccc12	none (no result: Integrin act MD, RORgamma inh, Gal4-VP16 FLuc, Giardia kill)
COc1ccccc1NC(=S)NC(=O)c1c(-c2ccccc2Cl)noc1C	RORgamma inh 2.51µM, Gal4-VP16 FLuc 15.8µM
Cc1cc(C)nc(Nc2nc(-c3ccccc3)cs2)n1	RORgamma inh 4.5µM, Gal4-VP16 FLuc inconclusive
Cc1cccc(NC(=O)NC(C)CCc2ccccc2)c1 (centres undefined)	none
NC(=O)c1ncc(C(F)(F)F)cc1Oc1ccc(C(F)(F)F)cc1	none
CC(=NNC(=O)CSc1nc2ccccc2o1)c1ccco1	none (no result: RORgamma inh, Gal4-VP16 FLuc)
COc1ccc(-c2ccc(-c3noc(-c4cccc(OC)c4)n3)c(OC)n2)cc1	RORgamma inh 0.355µM, Gal4-VP16 FLuc inconclusive (no result: ERG Ets-DNA blk)
COc1ccc(OC)c(C(=O)Cn2cnc3ccccc3c2=O)c1	none
CC1=CC(C)(C)NC(=S)N1C(C)c1ccccc1 (centres undefined)	RORgamma inh 2.24µM, Gal4-VP16 FLuc 3.98µM
COc1ccccc1CNC(=O)CCCCn1c(=O)c2ccccc2n(Cc2ccccc2C)c1=O	none (no result: Integrin act MD, RORgamma inh, Gal4-VP16 FLuc, Giardia kill)
Cc1nc2ccccc2n1/N=C/c1ccc([N+](=O)[O-])s1	Gal4-VP16 FLuc 6.31µM, Giardia kill inconclusive
O=C(CC12CC3CC(CC(C3)C1)C2)NC(=S)NCc1ccccc1	RORgamma inh 2µM, Gal4-VP16 FLuc 1.58µM
O=C(Nc1ccccc1)C1=C[C@@H](c2ccc(Br)cc2)C[C@@H](OCCCCO)O1	RORgamma inh inconclusive, Gal4-VP16 FLuc 7.08µM
CC(C)(CCCCCCCCCCC(C)(C)CC(=O)O)CC(=O)O	none (no result: Integrin act MD, ERG Ets-DNA blk, Giardia kill)
C[C@H](NC(=O)c1nc[nH]c1C(=O)N[C@@H](Cc1ccccc1)C(=O)OC(C)(C)C)c1ccccc1	RORgamma inh 7.1µM, Gal4-VP16 FLuc 11µM
COc1ccc(NC(=S)N2CCN(C)CC2)cc1	none (no result: RORgamma inh, Gal4-VP16 FLuc)
CCC(=O)Nc1ccc(-c2nnc3c4ccccc4c(C)nn23)cc1	none (no result: Integrin act MD, RORgamma inh, Gal4-VP16 FLuc, Giardia kill)
COC(=O)c1cc(NC(=S)NCc2ccc(Cl)cc2)cc(C(=O)OC)c1	RORgamma inh inconclusive, Gal4-VP16 FLuc inconclusive
CC1C/C(=N\NC(=S)NC(C)C)CC(C)(C)C1 (centres undefined)	RORgamma inh 1.58µM, Gal4-VP16 FLuc 3.98µM
Cc1ccc(C(C)C)c(OCc2ccc(C(=O)N/N=C/c3ccc(O)cc3O)cc2)c1	RORgamma inh 6.31µM, Gal4-VP16 FLuc 7.08µM
